In the supplement of paper PMC7411054:
Counter-ions that a name gives are not always drawn.

What was measured:
Settings in all cases: treatment time: 24 h
A549-ACTB-RAB5A = assay: phenotypically active (imaging signature differs from DMSO and reproducible) at any of 0.3-9 uM (binary (1 = active, 0 = inactive)); higher = active
Method in brief: (§1)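 Fifteen gene-edited A549, HepG2 and WPMY1 reporter lines (BFP segmentation plus GFP and RFP/FusionRed markers) were treated at 0.3, 1, 3 or 9 µM for 24 h, four wells each, then imaged live. Live-cell features per well were normalised to DMSO control wells. Deviation required ≥3 of 4 wells beyond the 95th percentile of DMSO Euclidean distances, and reproducibility required median replicate Pearson correlation above the 95th percentile of non-replicates. Phenotypic activity needed both criteria.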

A549-CANX-COX4 = assay: as above
Method in brief: as §1

A549-GM130-SQSTM1 [1] = assay: as above
Method in brief: as §1

A549-TP53BP1-CLTA = assay: as above
Method in brief: as §1

A549-TUBA1B-RELA = assay: as above
Method in brief: as §1

HepG2-ACTB-RAB5A = assay: as above
Method in brief: as §1

HepG2-CANX-COX4 = assay: as above
Method in brief: as §1

HepG2-GM130-SQSTM1 = assay: as above
Method in brief: as §1

HepG2-TP53BP1-CLTA = assay: as above
Method in brief: as §1

HepG2-TUBA1B-RELA = assay: as above
Method in brief: as §1

WPMY1-ACTB-RAB5A [2] = assay: as above
Method in brief: as §1

WPMY1-CANX-COX4 [3] = assay: as above
Method in brief: as §1

WPMY1-GM130-SQSTM1 [4] = assay: as above
Method in brief: as §1

WPMY1-TP53BP1-CLTA = assay: as above
Method in brief: as §1

WPMY1-TUBA1B-RELA = assay: as above
Method in brief: as §1

A549-GM130-SQSTM1 [5] = assay: lowest phenotypically active concentration; higher = less potent
Method in brief: as §1

WPMY1-CANX-COX4 [6] = assay: as above
Method in brief: as §1

WPMY1-GM130-SQSTM1 [7] = assay: as above
Method in brief: as §1

WPMY1-ACTB-RAB5A [8] = assay: as above
Method in brief: as §1

| SMILES | phenotypically active (A549-ACTB-RAB5A) | phenotypically active (A549-CANX-COX4) | phenotypically active (A549-GM130-SQSTM1 [1]) | phenotypically active (A549-TP53BP1-CLTA) | phenotypically active (A549-TUBA1B-RELA) | phenotypically active (HepG2-ACTB-RAB5A) | phenotypically active (HepG2-CANX-COX4) | phenotypically active (HepG2-GM130-SQSTM1) | phenotypically active (HepG2-TP53BP1-CLTA) | phenotypically active (HepG2-TUBA1B-RELA) | phenotypically active (WPMY1-ACTB-RAB5A [2]) | phenotypically active (WPMY1-CANX-COX4 [3]) | phenotypically active (WPMY1-GM130-SQSTM1 [4]) | phenotypically active (WPMY1-TP53BP1-CLTA) | phenotypically active (WPMY1-TUBA1B-RELA) | lowest phenotypically active concentration (A549-GM130-SQSTM1 [5]) [µM] | lowest phenotypically active concentration (WPMY1-CANX-COX4 [6]) [µM] | lowest phenotypically active concentration (WPMY1-GM130-SQSTM1 [7]) [µM] | lowest phenotypically active concentration (WPMY1-ACTB-RAB5A [8]) [µM] |
| --- | --- | --- | --- | --- | --- | --- | --- | --- | --- | --- | --- | --- | --- | --- | --- | --- | --- | --- | --- |
| Nc1nnc(Sc2ncc([N+](=O)[O-])s2)s1 | 0 (inactive) | 0 (inactive) | 0 (inactive) | 0 (inactive) | 1 (active) | 0 (inactive) | 0 (inactive) | 0 (inactive) | 0 (inactive) | 0 (inactive) | 0 (inactive) | 0 (inactive) | 0 (inactive) | 0 (inactive) | 0 (inactive) | – | – | – | – |
| Cc1cc(C(=O)Nc2cccc(C(=O)Nc3cccc(C(F)(F)F)c3)c2)on1 | 0 (inactive) | 0 (inactive) | 0 (inactive) | 0 (inactive) | 0 (inactive) | 0 (inactive) | 1 (active) | 0 (inactive) | 0 (inactive) | 0 (inactive) | 0 (inactive) | 0 (inactive) | 0 (inactive) | 0 (inactive) | 0 (inactive) | – | – | – | – |
| O=c1c(O)c(-c2ccc(O)cc2)oc2cc(O)cc(O)c12 [Kaempferol] | 0 (inactive) | 0 (inactive) | 1 (active) | 0 (inactive) | 0 (inactive) | 0 (inactive) | 0 (inactive) | 0 (inactive) | 0 (inactive) | 0 (inactive) | 0 (inactive) | 1 (active) | 1 (active) | 1 (active) | 0 (inactive) | 9 | 9 | 9 | – |
| C[C@H](NC(=O)[C@@H](O)c1cc(F)cc(F)c1)C(=O)N[C@@H]1C(=O)N(C)c2ccccc2-c2ccccc21 | 0 (inactive) | 0 (inactive) | 0 (inactive) | 0 (inactive) | 0 (inactive) | 0 (inactive) | 1 (active) | 0 (inactive) | 0 (inactive) | 0 (inactive) | 1 (active) | 1 (active) | 1 (active) | 0 (inactive) | 0 (inactive) | – | 1 | 3 | ≤ 0.3 |
| Nc1nnc2[nH]c3ccccc3nc1-2 | 0 (inactive) | 0 (inactive) | 0 (inactive) | 0 (inactive) | 0 (inactive) | 0 (inactive) | 1 (active) | 0 (inactive) | 0 (inactive) | 0 (inactive) | 0 (inactive) | 0 (inactive) | 0 (inactive) | 0 (inactive) | 0 (inactive) | – | – | – | – |
| CCc1c(C(=O)Nc2cc(S(=O)(=O)N(CC)CC)ccc2O)[nH]c(C)c1C(C)=O | 0 (inactive) | 0 (inactive) | 0 (inactive) | 0 (inactive) | 0 (inactive) | 1 (active) | 1 (active) | 0 (inactive) | 0 (inactive) | 0 (inactive) | 0 (inactive) | 0 (inactive) | 1 (active) | 0 (inactive) | 0 (inactive) | – | – | 9 | – |
| Cc1ccc(-n2sc3ccccc3c2=O)cc1 | 0 (inactive) | 0 (inactive) | 0 (inactive) | 0 (inactive) | 0 (inactive) | 0 (inactive) | 1 (active) | 1 (active) | 0 (inactive) | 0 (inactive) | 1 (active) | 0 (inactive) | 1 (active) | 0 (inactive) | 0 (inactive) | – | – | 9 | 9 |
| c1ccc(-c2n[nH]cc2-c2ccnc3ccccc23)nc1 | 0 (inactive) | 0 (inactive) | 0 (inactive) | 0 (inactive) | 1 (active) | 0 (inactive) | 1 (active) | 1 (active) | 1 (active) | 0 (inactive) | 1 (active) | 1 (active) | 0 (inactive) | 0 (inactive) | 0 (inactive) | – | 9 | – | 9 |
| O=C(O)COc1ccc(Br)cc1/C=C1\SC(=S)N(Cc2cccnc2)C1=O | 0 (inactive) | 0 (inactive) | 1 (active) | 0 (inactive) | 0 (inactive) | 0 (inactive) | 0 (inactive) | 1 (active) | 0 (inactive) | 0 (inactive) | 0 (inactive) | 0 (inactive) | 1 (active) | 0 (inactive) | 0 (inactive) | 9 | – | 3 | – |
| CC(C)(C)c1ccc(C(=O)Nc2cn3cc(-n4ccnc4)ccc3n2)cc1 | 0 (inactive) | 0 (inactive) | 0 (inactive) | 0 (inactive) | 0 (inactive) | 1 (active) | 0 (inactive) | 0 (inactive) | 0 (inactive) | 0 (inactive) | 0 (inactive) | 0 (inactive) | 0 (inactive) | 0 (inactive) | 0 (inactive) | – | – | – | – |
| CCCc1cc2c(N3CCN(C4=NCC(C)(C)S4)CC3)ncnc2s1 [MI 2 dihydrochloride] | 0 (inactive) | 0 (inactive) | 1 (active) | 0 (inactive) | 0 (inactive) | 1 (active) | 1 (active) | 1 (active) | 1 (active) | 0 (inactive) | 1 (active) | 0 (inactive) | 1 (active) | 0 (inactive) | 0 (inactive) | 9 | – | 9 | 3 |
| Cc1cc2sc(NC(=O)Cc3ccccc3)nc2cc1Cl | 0 (inactive) | 0 (inactive) | 1 (active) | 0 (inactive) | 1 (active) | 0 (inactive) | 0 (inactive) | 0 (inactive) | 0 (inactive) | 0 (inactive) | 0 (inactive) | 0 (inactive) | 0 (inactive) | 0 (inactive) | 0 (inactive) | 3 | – | – | – |
| CC(C)NCC(O)COc1ccc(CC(N)=O)cc1 (stereo not given) [atenolol-()] | 0 (inactive) | 0 (inactive) | 1 (active) | 0 (inactive) | 0 (inactive) | 0 (inactive) | 0 (inactive) | 0 (inactive) | 0 (inactive) | 0 (inactive) | 0 (inactive) | 0 (inactive) | 1 (active) | 1 (active) | 0 (inactive) | 9 | – | 9 | – |
| NS(=O)(=O)c1cc2c(cc1C(F)(F)F)NC(Cc1ccccc1)NS2(=O)=O (stereo not given) [bendroflumethiazide] | 0 (inactive) | 0 (inactive) | 0 (inactive) | 0 (inactive) | 0 (inactive) | 0 (inactive) | 1 (active) | 0 (inactive) | 0 (inactive) | 0 (inactive) | 0 (inactive) | 0 (inactive) | 0 (inactive) | 0 (inactive) | 0 (inactive) | – | – | – | – |
| CC(C)N(CCCNC(=O)Nc1ccc(C(C)(C)C)cc1)C[C@H]1O[C@@H](n2cc(Br)c3c(N)ncnc32)[C@H](O)[C@@H]1O | 0 (inactive) | 0 (inactive) | 0 (inactive) | 1 (active) | 0 (inactive) | 1 (active) | 1 (active) | 1 (active) | 1 (active) | 1 (active) | 1 (active) | 1 (active) | 1 (active) | 1 (active) | 1 (active) | – | 3 | 9 | 3 |
| O=C(O)[C@H]1CCCC[C@H]1C(=O)N1CCc2ccccc2[C@H]1CN1C(=O)c2ccccc2C1=O | 0 (inactive) | 0 (inactive) | 0 (inactive) | 0 (inactive) | 0 (inactive) | 1 (active) | 0 (inactive) | 1 (active) | 0 (inactive) | 1 (active) | 0 (inactive) | 0 (inactive) | 0 (inactive) | 0 (inactive) | 0 (inactive) | – | – | – | – |
| CCOc1nc(NC(=O)Cc2cc(OC)ccc2OC)cc(N)c1C#N | 0 (inactive) | 0 (inactive) | 0 (inactive) | 0 (inactive) | 1 (active) | 0 (inactive) | 0 (inactive) | 0 (inactive) | 0 (inactive) | 0 (inactive) | 0 (inactive) | 0 (inactive) | 0 (inactive) | 0 (inactive) | 0 (inactive) | – | – | – | – |
| COc1cc(-c2cn(C)c(=O)c3cnccc23)c(OC)cc1CN(C)C | 0 (inactive) | 0 (inactive) | 0 (inactive) | 1 (active) | 0 (inactive) | 1 (active) | 0 (inactive) | 1 (active) | 0 (inactive) | 1 (active) | 0 (inactive) | 0 (inactive) | 0 (inactive) | 0 (inactive) | 1 (active) | – | – | – | – |
| Cc1cc(C)c(C)c(S(=O)(=O)Nc2ccc(N3CC[C@H](C(=O)O)C3)c3ccccc23)c1C | 0 (inactive) | 0 (inactive) | 1 (active) | 0 (inactive) | 0 (inactive) | 0 (inactive) | 0 (inactive) | 1 (active) | 0 (inactive) | 0 (inactive) | 0 (inactive) | 0 (inactive) | 1 (active) | 0 (inactive) | 0 (inactive) | 9 | – | 1 | – |
| S=c1[nH]cnc2nc[nH]c12 [mercaptopurine] | 0 (inactive) | 0 (inactive) | 0 (inactive) | 0 (inactive) | 0 (inactive) | 1 (active) | 1 (active) | 0 (inactive) | 0 (inactive) | 1 (active) | 0 (inactive) | 1 (active) | 1 (active) | 0 (inactive) | 1 (active) | – | 9 | 9 | – |
| C[C@@H]1CN(Cc2ccc(F)cc2)[C@@H](C)CN1C(=O)c1cc2c(C(=O)C(=O)N(C)C)cn(C)c2cc1Cl [SCIO 469 hydrochloride] | 0 (inactive) | 0 (inactive) | 0 (inactive) | 0 (inactive) | 0 (inactive) | 1 (active) | 1 (active) | 0 (inactive) | 1 (active) | 1 (active) | 1 (active) | 1 (active) | 0 (inactive) | 0 (inactive) | 0 (inactive) | – | 3 | – | 1 |
| CC1=C(/C=C/C(C)=C/C=C/C(C)=C/C(=O)O)C(C)(C)CCC1 [isotretinoin] | 0 (inactive) | 0 (inactive) | 0 (inactive) | 0 (inactive) | 0 (inactive) | 0 (inactive) | 1 (active) | 0 (inactive) | 0 (inactive) | 0 (inactive) | 0 (inactive) | 0 (inactive) | 0 (inactive) | 1 (active) | 0 (inactive) | – | – | – | – |
| Clc1ccc(C(c2ccc(Cl)cc2)[n+]2ccn(CC(OCc3ccc(Cl)cc3Cl)c3ccc(Cl)cc3Cl)c2)cc1 (stereo not given) [Calmidazolium chloride] | 0 (inactive) | 0 (inactive) | 0 (inactive) | 0 (inactive) | 0 (inactive) | 1 (active) | 0 (inactive) | 0 (inactive) | 0 (inactive) | 1 (active) | 0 (inactive) | 1 (active) | 1 (active) | 0 (inactive) | 1 (active) | – | 3 | 3 | – |
